Shown are actives, neighbours in structure and some others; about 3.5% of the full set was active somewhere.
GPR151 activ: activators of human GPR151; 650,000 compounds, 1% hits; Q8TDV0; activation, % at 11.2 µM; PathHunter beta-arrestin GPR151 cells, luminescence; in the data active = activation above about 4.9%;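 note: 0% = median of compound wells and 100% = cells with positive control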
FBW7 act: human FBW7 E3 ligase activation, primary screen; AlphaScreen FBW7–phospho-cyclin E peptide binding, activator screen; normalized activity (activation), % at 26.1 µM; 650,000 compounds, 0.13% hits; AID 1259310; in the data active = normalized activity above about 1.9%;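 note: purified mutant Fbw7 with reduced substrate affinity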
TEAD-YAP inh: TEAD-YAP interaction inhibition; HEK-TIYL cells, TEAD-Gal4/YAP UAS-luciferase luminescence; inhibition, % at 9.12 µM; 640,000 compounds, 1.4% hits; in the data active = inhibition above about 32%;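 note: 0% = median of test compound wells and 100% = reference inhibitor wells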
MITF primary: inhibitors of human MITF. O75030. AlphaScreen MITF homodimerization, bead proximity signal. inhibition, % at 2.6 µM. 650,000 compounds, 0.91% hits; in the data active = inhibition above about 50%;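 note: 0% = vehicle wells with protein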
Target sequence (O75030 whole entry, looked up): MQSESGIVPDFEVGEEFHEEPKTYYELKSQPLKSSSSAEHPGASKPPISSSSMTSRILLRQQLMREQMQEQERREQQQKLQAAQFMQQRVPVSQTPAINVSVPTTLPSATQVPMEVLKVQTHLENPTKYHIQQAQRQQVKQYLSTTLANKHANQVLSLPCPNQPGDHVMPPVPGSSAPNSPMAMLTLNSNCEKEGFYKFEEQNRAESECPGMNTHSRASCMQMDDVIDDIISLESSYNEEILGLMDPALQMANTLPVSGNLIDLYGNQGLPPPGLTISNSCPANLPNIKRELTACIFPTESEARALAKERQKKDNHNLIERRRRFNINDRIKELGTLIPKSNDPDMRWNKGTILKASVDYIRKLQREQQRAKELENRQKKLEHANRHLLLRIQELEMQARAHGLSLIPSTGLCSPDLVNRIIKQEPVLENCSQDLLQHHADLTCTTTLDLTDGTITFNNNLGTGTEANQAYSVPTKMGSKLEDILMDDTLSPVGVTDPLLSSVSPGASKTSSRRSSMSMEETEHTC
* marks the source's active call; other numbers are inactive results.

SMILES	GPR151 activ	FBW7 act	TEAD-YAP inh	MITF primary
O=S(=O)(NCC1(c2cccs2)CCCC1)c1ccc2c(c1)OCCO2	1.1	-0.1	-5.9	-8.1
CC1CCc2c(sc(NC(=O)c3ccco3)c2C(=O)O)C1 (centres undefined)	-2.3	0.1	33.3*	-5.9
CCN1CCN(c2c(Cl)cccc2NC(=O)c2ccc(Cl)s2)CC1	-1.1	-0.2	-3.1	7.6
CC(=O)N/N=C(/C)c1cccc(NC(=O)c2ccc(Cl)cc2Cl)c1	-0.7	0.2	-19.9	0.1
Cc1ccc(N2C(=O)/C(=C/c3ccc(Cl)cc3)C=C2c2ccccc2)c(C)c1	1.5	0.3	-6.5	21.9
COc1cc(C)ccc1OCCCOc1ccccc1C(=O)O	-0.6	0.8	37.1*	-11.3
CN(Cc1ccccc1)S(=O)(=O)c1cc(C(=O)Nc2ccc(Br)cc2)ccc1F	1.0	0.1	40.8*	-2.3
CC(=O)O/N=C(\N)c1nonc1N1CCOCC1	-1.7	1.9*	-6.7	19.6
O=C(Nc1ccc([N+](=O)[O-])cc1)N1CCOCC1	0.1	-0.1	1.9	-0.2
Cc1cc(N/N=C/c2ccc(O)c(C)c2O)nc(-c2ccccc2O)n1	0.4	0.2	42.3*	-1.9
COc1cc(CN2CCN(C(=O)c3cccnc3)CC2)cc(OC)c1OC	-0.5	0.1	0.8	47.1
CC1=C(C(=O)OCC(C)C)C(c2ccc(F)cc2)NC(=S)N1 (centres undefined)	-0.9	-0.1	7.1	7.0
Oc1ccc(/C=N/Nc2ncc(Br)cn2)c(O)c1	-3.1	-1.4	-36.9	65.5*
COc1cc2oc(=O)c(CC(=O)NCc3ccccc3)c(C)c2cc1OC	-1.2	0.3	48.9*	20.3
COc1ccc(O)c(/C=N/NC(=O)c2cccc(Br)c2)c1	-0.5	-0.1	57.9*	14.7
N#C/C(=C\c1[nH]c2ccccc2c1O)C(N)=NC1CCCCC1	-1.1	0.2	10.8	11.1
O=C(O)COc1ccc(N2C(=O)c3ccccc3C2=O)cc1	-0.8	0.1	-2.2	15.5
O=c1c2cc(O)c(O)cc2oc2cc(O)c(C3OC(CO)C(O)C(O)C3O)c(O)c12 (centres undefined)	0.9	-0.3	-11.5	59.0*
O=C(Cn1ncc2c1-c1ccccc1OC2)NCCN1CCC(Cc2ccccc2)CC1	-1.0	0.0	3.7	-0.9
O=C1NC(=O)N(c2ccc([N+](=O)[O-])cc2)C(=O)/C1=C/c1ccco1	0.1	-0.1	-2.3	78.2*
COc1ccc(-c2nc(NCCN(C(C)C)C(C)C)c3ncn(C(C)C)c3n2)cc1	1.3	0.1	39.0*	-1.6
N#CCCN(C(=O)CCl)c1ccccc1	1.9	-0.2	65.4*	-3.8
CNC(=O)c1ccccc1Nc1cc(Nc2ccc(F)cc2OC)ncc1C(F)(F)F	-1.3	0.4	17.9	-2.3
COc1cccc(C(=O)NC(c2ccccc2OC)c2cc(Cl)c3cccnc3c2O)c1 (centres undefined)	-0.7	-0.4	41.0*	4.5
O=C(/C=C/c1ccccc1)NCc1ccco1	-0.1	-0.1	-23.8	-6.4
SMILES	GPR151 activ	FBW7 act	TEAD-YAP inh	MITF primary
OC1CCC(Nc2nc(NCc3ccccc3)c3ncn(-c4ccccc4)c3n2)CC1 (centres undefined)	0.5	0.0	-39.7	-2.3
Cc1ccc2nc(-c3ccc(NC(=O)CSc4nnc(N)s4)cc3)sc2c1	-2.1	-0.1	58.8*	-6.9
COc1ccc(NC(=O)CCN2C(=O)c3cccc([N+](=O)[O-])c3C2=O)c(OC)c1	-1.9	0.2	-6.4	9.7
CCOC(=O)c1cnn(-c2nc(C)nc3sc(-c4ccccc4)cc23)c1/N=C/N(C)C	1.8	0.0	34.1*	0.0
FC(F)(F)c1ccc(Cn2cnc3c(NCc4nc5ccccc5[nH]4)nc(Nc4ccccc4)nc32)cc1	2.9	0.1	40.7*	5.2
Cc1ccc(-c2nc(-c3ccccn3)no2)c(Cl)c1	-10.6	0.0	98.3*	7.3
O=C(COc1ccccc1)n1nc(-c2ccco2)nc1NCc1cccs1	-0.5	1.6	-6.0	18.7
CC(C)c1ccc2oc(-c3cccc(N)c3)nc2c1	-7.1	0.1	65.0*	2.5
COc1ccc(-c2cn3cc(C)ccc3n2)cc1	-7.8	-0.1	82.0*	-3.5
CCn1cnc2cc(NCc3cc(OC)c(OC)c(OC)c3)ccc21	-1.0	0.6	57.5*	13.1
O=C1CCCC2=C1C(c1cn[nH]c1-c1ccc(F)cc1)C1=C(CCCC1=O)O2	-1.0	0.0	49.0*	-8.2
CCCn1cc(NC(=O)c2cc(-c3ccccc3OCc3ccccc3)no2)cn1	1.9	0.1	42.8*	12.8
COc1ccc(OCC(=O)Nc2ccc3nn(-c4ccc(OC)cc4)nc3c2)cc1	-1.5	-0.1	-25.6	7.3
CS(=O)(=O)N1CCN(c2ccccc2NC(=O)c2ccc([N+](=O)[O-])o2)CC1	-0.8	-0.2	4.5	4.6
Cc1cccc(NC(=O)Cn2cnc3c(cnn3-c3ccc(C)c(C)c3)c2=O)c1	0.0	0.8	7.0	19.0
O=[N+]([O-])C1=C(Nc2ccc(-c3ccccc3)cc2)CS(=O)(=O)C1	3.2	0.4	-9.5	25.0
COc1cc(OC)c2c(c1)C1C=CCC1C(c1ccc(C(=O)O)cc1)N2 (centres undefined)	-0.5	-1.4	-1.3	73.3*
CN(C)c1ccc(CC(=O)c2nc3ccccc3s2)cc1	-1.6	0.2	34.1*	9.7
C=CCNc1ncnc2sc3c(c12)CCC3	0.5	0.3	-19.3	-0.1
O=C(NC1CCCCC1)C(c1ccncc1)N(C(=O)C(F)(F)F)C1CC1 (centres undefined)	0.7	-0.1	-3.8	11.0
COCCNC(=O)/C(C#N)=C/c1c(Oc2ccccc2OC)nc2c(C)cccn2c1=O	1.1	-0.1	33.8*	5.3
CCOC(=O)N1CCN(C(=S)Nc2cc(Cl)ccc2OC)CC1	0.8	-0.1	1.4	1.9
O=C(c1ccc([N+](=O)[O-])c(Cl)c1)N1CCN(Cc2ccc3c(c2)OCO3)CC1	-0.3	-0.2	51.4*	29.8
Cc1ccncc1-c1ncn(-c2ccc(Nc3nccc(-c4cc(F)cc(N5CCOCC5)c4)n3)cc2)n1	-0.6	0.0	8.2	-1.8
COc1cc(NC(=O)c2cncc(-c3cccs3)c2)cc(OC)c1OC	-0.4	0.1	39.3*	6.7
SMILES	GPR151 activ	FBW7 act	TEAD-YAP inh	MITF primary
CSc1ccc2nc(NC(=O)c3ccccc3C)sc2c1	-5.6	0.0	-39.4	4.7
CN1CCN(C(=O)c2ccc(-c3nc(NC4CC4)c4ncn(-c5ccsc5)c4n3)cc2)CC1	0.2	0.1	49.3*	1.9
CN1CCN(c2ccc(-c3nc(NC4CC4)c4ncn(-c5ccsc5)c4n3)cc2)CC1	0.7	-0.2	48.6*	5.0
CCC(=O)NC(c1ccccc1Cl)c1cc(Cl)c2cccnc2c1O (centres undefined)	0.2	-0.3	50.3*	0.8
CC(C)c1ccc(NC(=O)C2C3C=CC4(O3)C2C(=O)N(CCCN2CCN(C)CC2)C4C(=O)NC2CCCCC2)cc1 (centres undefined)	-0.3	0.0	-13.7	-12.7
CC(=O)N1CCC(N(C(=O)c2cccs2)c2ccc3c(c2)CCN3S(C)(=O)=O)CC1	1.0	0.7	14.8	5.5
